D2 PAM-1: Beta-Arrestin HTS for Positive Allosteric Modulators of the Human D2 Dopamine Receptor: Potentiators. D(2) dopamine receptor (Homo sapiens), P14416. DiscoveRx D2 beta-arrestin cells, luminescence, 90 min; 100% = 57 uM dopamine signal. potentiation, % (concentration not given with the values). 360,000 compounds, 0.23% hits. AID 624464, 2012; in the data active = potentiation above about 50%
Target sequence (P14416 whole entry, looked up): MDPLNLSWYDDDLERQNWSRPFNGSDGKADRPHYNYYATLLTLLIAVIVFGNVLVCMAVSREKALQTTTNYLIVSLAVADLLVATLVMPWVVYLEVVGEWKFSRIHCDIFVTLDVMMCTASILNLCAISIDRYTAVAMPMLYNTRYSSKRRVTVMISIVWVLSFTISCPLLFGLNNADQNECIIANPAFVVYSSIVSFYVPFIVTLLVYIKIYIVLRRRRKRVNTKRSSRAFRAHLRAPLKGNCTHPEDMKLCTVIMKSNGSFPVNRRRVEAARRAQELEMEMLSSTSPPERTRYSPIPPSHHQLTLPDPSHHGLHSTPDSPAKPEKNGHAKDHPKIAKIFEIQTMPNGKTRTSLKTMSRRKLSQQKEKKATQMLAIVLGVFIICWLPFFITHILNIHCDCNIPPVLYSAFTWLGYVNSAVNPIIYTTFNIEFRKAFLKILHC
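PathHunter D2 cells, attached overnight at 37 deg C, received compound in DMSO plus dopamine at EC20 (50 nM final) for 90 min at 37 deg C. Beta-arrestin recruitment was read as luminescence after 1 h with detection reagent at ambient temperature.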
D2 PAM-2: HTS Assay for Positive Allosteric Modulators of the Human D2 Dopamine Receptor: Primary Screen for Potentiators; D(2) dopamine receptor (Homo sapiens), P14416; HEK293 T-REx D2, calcium flux, EC20 dopamine potentiation; potentiation, % at 10 µM; 340,000 compounds, 0.34% hits;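 active = potentiation over 3 SD above the plate norm, cut at about 30% in these data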; note: 0% is about no effect
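Using a no-wash calcium dye in inducible, force-coupled HEK293 Trex cells expressing D2, we tracked fluorescence each second for 180 s after compound, then for 180 s after EC20 dopamine to detect augmented signalling.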
D2 ag-1: Beta-Arrestin HTS for Positive Allosteric Modulators of the Human D2 Dopamine Receptor: Agonists; D(2) dopamine receptor (Homo sapiens), P14416; DiscoveRx PathHunter D2 beta-arrestin, luminescence, 90 min; 100% = 57 uM dopamine signal; activation, % (test concentration not listed); 360,000 compounds, 0.084% hits; AID 624465, 2012; in the data active = activation above about 40%
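DiscoveRx PathHunter D2 beta-arrestin cells (2,100/well) attached overnight, then compound-stimulated 90 min at 37 C in HBSS/10 mM HEPES/0.1% Tween-20 buffer; beta-galactosidase complementation read by luminescence after 1 h at ambient temperature. Dopamine 57 uM final (EC100) as control.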
D2 ag-2: HTS Assay for Allosteric Agonists of the Human D2 Dopamine Receptor: Primary Screen for Agonists; D(2) dopamine receptor (Homo sapiens), P14416; HEK293 T-REx D2 cells, calcium flux agonist mode; activation, % at 2 µM; 340,000 compounds, 0.53% hits;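 active = activation over 3 SD above normal in the single-dose calcium agonist read, cut at about 30% in these data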; note: 0% is about no effect
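Agonism is scored from calcium flux in a force-coupled, inducible HEK293 cell line expressing D2, read kinetically for 180 s after compound addition against dopamine controls.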
D2 antagonist: HTS Assay for Allosteric Antagonists of the Human D2 Dopamine Receptor: Primary Screen for Antagonists. D(2) dopamine receptor (Homo sapiens), P14416. 340,000 compounds, 2% hits. HEK293 TREx D2 cells, calcium flux, dopamine EC80. inhibition, % at 10 µM; in the data active = inhibition above about 30%; inactive = below that, where a call was filed; note: 0% is about no effect
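Calcium flux kinetic readout in an inducible HEK293 TREx D2 line plated overnight at 30 C. After 180 s compound exposure, an EC80 dopamine challenge follows with another 180 s kinetic read to detect antagonism.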
Starred values were filed as active, the others as inactive. Compounds with a hit are over-represented: about 2.4% of the library has one in this group of screens.

Results for COc1ccccc1NC(=O)CCS(=O)(=O)c1ccc2c(c1)oc(=O)n2C ?
D2 PAM-1: -4; D2 PAM-2: -1; D2 ag-1: -4; D2 ag-2: 0; D2 antagonist: 31*

Results for CCc1nn(CC(=O)NC2CC2)c(=O)c2cc3c(OC)cccc3n12 ?
D2 PAM-2: 14; D2 ag-2: -1

What do the screens show for `COc1ccc(CNC(=O)C2CCC(CNS(=O)(=O)c3cccc4nsnc34)CC2)cc1` (stereo not drawn)?
D2 PAM-1: -2; D2 PAM-2: 6; D2 ag-1: 3; D2 ag-2: -2; D2 antagonist: 17

How did Cc1ccc(C(=O)OCCN(C)Cc2ccccc2)cc1 do in these assays?
D2 PAM-1: -19; D2 PAM-2: -19; D2 ag-1: -4; D2 ag-2: 2; D2 antagonist: 2

What do the screens show for `COc1cccc(-c2c(C(=O)N/N=C(\C)c3ccncc3)nnn2-c2nonc2N)c1`?
D2 PAM-1: -10; D2 PAM-2: -6; D2 ag-1: 3; D2 ag-2: 0; D2 antagonist: -10

How did CCc1ccc(NC(=O)CSc2nc(C)c(C(=O)Nc3ccccc3)c(-c3ccc(OC)c(OC)c3)c2C#N)cc1 do in these assays?
D2 PAM-2: 6

What do the screens show for `Cc1cccc2sc(NC(=O)C3CCCO3)nc12` (stereo not drawn)?
D2 PAM-1: -4; D2 PAM-2: -4; D2 ag-1: -1; D2 ag-2: 0; D2 antagonist: 32*

What do the screens show for `CCc1ccc(N=C2NC(=O)/C(=C/c3cc(OC)c(O)c(OC)c3)S2)cc1`?
D2 PAM-1: -55; D2 PAM-2: -21; D2 ag-1: inconclusive; D2 ag-2: 5; D2 antagonist: 15

How did CC(C)C[C@H]1CN=C(Nc2ccccc2)N1CCc1ccc(F)cc1 do in these assays?
D2 PAM-1: -67; D2 PAM-2: -18; D2 ag-1: -1; D2 ag-2: 59*; D2 antagonist: 73*

Results for COc1cc2c(cc1O)C(Cc1ccc(O)cc1)NCC2 (stereo not drawn) ?
D2 PAM-1: -25; D2 PAM-2: -24; D2 ag-1: -2; D2 ag-2: 0; D2 antagonist: 74*

How did CCOc1cc(-c2ccc(OC(=O)c3ccc(C)cc3)c(OC)c2)cc(=O)c2c(C)oc(C)c12 do in these assays?
D2 PAM-2: -20; D2 ag-2: -2

How did CCOc1ccc(-c2c(C(=O)N/N=C/c3ccc(C)cc3)nnn2-c2nonc2N)cc1 do in these assays?
D2 PAM-1: -1; D2 PAM-2: 6; D2 ag-1: 5; D2 ag-2: 39*; D2 antagonist: -2

Results for O=c1c2ccccc2n(Cc2cccc(F)c2)c(=O)n1Cc1ccccc1Cl ?
D2 PAM-2: -13; D2 ag-2: 1

Results for O=C1C2CCCCN2C(=O)N1CCCCN1CCN(c2ccc(F)cc2)CC1 (stereo not drawn) ?
D2 PAM-1: -4; D2 PAM-2: -24; D2 ag-1: -5; D2 ag-2: 0; D2 antagonist: 11

Results for CC(C)(C)CC(C)(C)c1ccc(O)c(CN2CCN(CCC#N)CC2)c1 ?
D2 PAM-1: -19; D2 PAM-2: -4; D2 ag-1: -1; D2 ag-2: 0; D2 antagonist: 4

Results for Cc1ccc(Oc2nc(-c3ccccc3)ncc2S(=O)(=O)c2ccc(C)cc2)cc1 ?
D2 PAM-1: 0; D2 PAM-2: 2; D2 ag-1: 0; D2 ag-2: -1; D2 antagonist: 40*

What do the screens show for `COc1ccccc1CNC(=O)C(NS(=O)(=O)c1ccc2c(c1)CCN2C(C)=O)C(C)C` (stereo not drawn)?
D2 PAM-2: 1; D2 ag-2: -1

How did CCN=c1scc(C)n1/N=C/c1ccc(O)c(O)c1O do in these assays?
D2 PAM-1: 117*; D2 PAM-2: 0; D2 ag-1: 49*; D2 ag-2: 32*; D2 antagonist: -8

How did O=c1[nH]c2cc3c(cc2cc1CN(CCc1ccccc1)Cc1nnnn1C1CCCC1)OCCO3 do in these assays?
D2 PAM-2: -14; D2 ag-2: 35*; D2 antagonist: -1

How did CCOC(=O)c1c(SCC(=O)Nc2nc(C)cs2)nc(=O)[nH]c1C do in these assays?
D2 PAM-1: -4; D2 PAM-2: 4; D2 ag-1: -3; D2 ag-2: 0; D2 antagonist: 32*

What do the screens show for `O=C(O)CCn1c(-c2ccccn2)nc2ccccc21`?
D2 PAM-1: -2; D2 PAM-2: 6; D2 ag-1: -2; D2 ag-2: 0; D2 antagonist: -7

Results for Cc1ccc(CCNC(=O)C(CC(C)C)NS(=O)(=O)c2ccc3c(c2)oc(=O)n3C)cc1 (stereo not drawn) ?
D2 ag-2: 0

How did CC(C)Cn1c(=O)c2ccccc2n2c(CCC(=O)NC(C)c3ccccc3)nnc12 (stereo not drawn) do in these assays?
D2 PAM-2: 18; D2 ag-2: -1

How did CC(=O)c1cccc(OCC(O)CNCC2CCCCC2)c1 (stereo not drawn) do in these assays?
D2 PAM-1: -13; D2 PAM-2: -18; D2 ag-1: 2; D2 ag-2: 0; D2 antagonist: -14

Results for Cc1ccccc1CN1CCN(CC2CC3C=CC2C3)CC1 (stereo not drawn) ?
D2 PAM-1: -29; D2 PAM-2: -24; D2 ag-1: -3; D2 ag-2: -1; D2 antagonist: 19

Results for COc1ccccc1C(=O)NC(=O)COC(=O)c1ccc(C)o1 ?
D2 PAM-1: 1; D2 PAM-2: 11; D2 ag-1: -1; D2 ag-2: 0; D2 antagonist: -12

Results for C=CCNC(=O)c1ccccc1NC(=O)COc1ccccc1 ?
D2 PAM-1: -6; D2 PAM-2: -2; D2 ag-1: -2; D2 ag-2: 0; D2 antagonist: 59*

Results for Cc1cc(C)n(C(=O)c2ccc(NC(=O)CC(C)C)cc2)n1 ?
D2 PAM-1: -12; D2 PAM-2: -11; D2 ag-1: -1; D2 ag-2: 0; D2 antagonist: 33*

Results for Oc1ccc2ccccc2c1C=Nc1cc(C(F)(F)F)ccc1N1CCCC1 ?
D2 PAM-1: 55*; D2 PAM-2: 11; D2 ag-1: 7; D2 ag-2: 0; D2 antagonist: 6

How did COc1ccc(CCNC(=O)c2ccc3c(c2)OCCO3)cc1 do in these assays?
D2 PAM-1: -3; D2 PAM-2: 1; D2 ag-1: 1; D2 ag-2: 2; D2 antagonist: 0

Results for O=C(COC(=O)c1ccccc1)c1ccc(S(=O)(=O)N2CCCCC2)cc1 ?
D2 PAM-1: 1; D2 PAM-2: 10; D2 ag-1: -6; D2 ag-2: 0; D2 antagonist: -3
